Assay results as given in the supplement of paper PMC9262897, “Low-cost anti-mycobacterial drug discovery using engineered E. coli” (Nature Communications, 2022).
Where a name gives a salt, the structure may show the parent alone. ± gives the standard deviation of the averaged measurements.

Key:
Test in all cases: growth (OD600 after 10 h); higher = more growth (less inhibition)
[1] = system: E. coli TESEC Alr+ wild-type control; settings: compound 0.1 mM; raw OD600 reference: median of DMSO wells 0.241, cell-free background 0.041
Experimental: (§1)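 TESEC Mtb Alr E. coli, or the Alr+ wild-type control, in 384-well plates with Prestwick library compounds at 0.1 mM and 1% DMSO, across arabinose induction levels of 1E3 to 1E7 nM. Growth is read as OD600 after 10 h at 37 °C in triplicate biological replicates.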

E. coli TESEC Mtb Alr [2] = settings: compound 0.1 mM
Experimental: as §1

E. coli TESEC Mtb Asd = settings: compound 0.1 mM
Experimental: (§2)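 TESEC E. coli strains in which the native enzyme is deleted and replaced by arabinose-inducible Mtb Asd, DapB, CysH or TrpD, each grown in its selective medium. Strains were screened against the Prestwick library at 0.1 mM and 1% DMSO in 384-well format at low and high arabinose induction. Growth is read as OD600 after 10 h in triplicate.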

E. coli TESEC Mtb DapB = settings: compound 0.1 mM
Experimental: as §2

[3] = system: E. coli TESEC Alr+ wild-type control; settings: compound 0.1 mM; raw OD600 reference: median of DMSO wells 0.49, cell-free background 0.052
Experimental: (§3)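 TESEC Mtb Alr E. coli (ΔaraC ΔtolC ΔentC Δalr ΔdadX, arabinose-inducible Mtb Alr) or the Alr+ wild-type control strain, grown in defined M9-fructose medium without D-alanine in 96-well plates with Prestwick library compounds at 0.1 mM and 1% DMSO. Low Alr induction is 0.1 µM arabinose and high induction is 10 mM arabinose.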

E. coli TESEC Mtb Alr [4] = settings: compound 0.1 mM; remark: listed apart in the source
Experimental: as §3

[5] = arabinose 1000 nM, raw OD600 reference: median of DMSO wells 0.294, cell-free background 0.041
[6] = arabinose 10000 nM, raw OD600 reference: median of DMSO wells 0.264, cell-free background 0.041
[7] = arabinose 100000 nM, raw OD600 reference: median of DMSO wells 0.201, cell-free background 0.041
[8] = arabinose 1000000 nM, raw OD600 reference: median of DMSO wells 0.193, cell-free background 0.041
[9] = arabinose 10000000 nM, raw OD600 reference: median of DMSO wells 0.146, cell-free background 0.041
[10] = arabinose induction (level): High, raw OD600 reference: median of DMSO wells 0.331, cell-free background 0.041
[11] = arabinose induction (level): Low, raw OD600 reference: median of DMSO wells 0.417, cell-free background 0.041
[12] = arabinose induction (level): High, raw OD600 reference: median of DMSO wells […], cell-free background 0.041
[13] = arabinose induction (level): Low, raw OD600 reference: median of DMSO wells 0.227, cell-free background 0.041
[14] = arabinose 100 nM, raw OD600 reference: median of DMSO wells 0.413, cell-free background 0.052
[15] = arabinose 10000000 nM, raw OD600 reference: median of DMSO wells […], cell-free background 0.052

| Compound | growth [1] | growth (E. coli TESEC Mtb Alr [2]; [5]) | growth (E. coli TESEC Mtb Alr [2]; [6]) | growth (E. coli TESEC Mtb Alr [2]; [7]) | growth (E. coli TESEC Mtb Alr [2]; [8]) | growth (E. coli TESEC Mtb Alr [2]; [9]) | growth (E. coli TESEC Mtb Asd; [10]) | growth (E. coli TESEC Mtb Asd; [11]) | growth (E. coli TESEC Mtb DapB; [12]) | growth (E. coli TESEC Mtb DapB; [13]) | growth [3] | growth (E. coli TESEC Mtb Alr [4]; [14]) | growth (E. coli TESEC Mtb Alr [4]; [15]) |
| --- | --- | --- | --- | --- | --- | --- | --- | --- | --- | --- | --- | --- | --- |
| COc1ccc2[nH]c([S+]([O-])Cc3ncc(C)c(OC)c3C)nc2n1 (stereo unspecified) [Tenatoprazole] | 0.202 ± 0.008 | 0.192 ± 0.0066 | 0.227 ± 0.012 | 0.128 ± 0.0093 | 0.0829 ± 0.0019 | 0.134 ± 0.0048 | 0.388 ± 0.031 | 0.379 ± 0.065 | 0.184 ± 0.0083 | 0.201 ± 0.017 | 0.35 ± 0.01 | 0.397 ± 0.013 | 0.196 ± 0.035 |
| O=C1NCCN1c1ncc([N+](=O)[O-])s1 [Niridazole] | 0.0479 ± 0.0055 | 0.0513 ± 0.005 | 0.0413 ± 0.0019 | 0.0452 ± 0.0004 | 0.0407 ± 0.00045 | 0.0598 ± 0.023 | 0.0946 ± 0.0021 | 0.203 ± 0.07 | 0.161 ± 0.015 | 0.177 ± 0.022 | 0.0563 ± 0.002 | 0.119 ± 0.025 | 0.0512 ± 0.00072 |
| CCn1cc(C(=O)O)c(=O)c2cc(F)c(N3CCNCC3)cc21 [Norfloxacin] | 0.04437 ± 0.00025 | 0.0427 ± 0.00078 | 0.0398 ± 0.00098 | 0.0437 ± 0.00036 | 0.0398 ± 0.0006 | 0.0437 ± 0.00035 | 0.0546 ± 0.0041 | 0.0626 ± 0.0092 | 0.0581 ± 0.00065 | 0.0745 ± 0.015 | 0.0524 ± 0.0022 | 0.0551 ± 0.002 | 0.05117 ± 0.00047 |
| C[C@H](CCC(=O)O)[C@H]1CC[C@H]2[C@@H]3C(=O)C[C@@H]4CC(=O)CC[C@]4(C)[C@H]3CC(=O)[C@]12C [Dehydrocholic acid] | 0.252 ± 0.0042 | 0.252 ± 0.062 | 0.25 ± 0.012 | 0.186 ± 0.022 | 0.183 ± 0.0057 | 0.138 ± 0.0079 | 0.329 ± 0.068 | 0.33 ± 0.07 | 0.196 ± 0.0059 | 0.236 ± 0.04 | 0.569 ± 0.034 | 0.406 ± 0.0045 | 0.3 ± 0.0058 |
| Cc1oncc1C(=O)Nc1ccc(C(F)(F)F)cc1 [Leflunomide] | 0.139 ± 0.0056 | 0.149 ± 0.0026 | 0.1904 ± 0.0019 | 0.138 ± 0.0062 | 0.106 ± 0.0035 | 0.096 ± 0.00046 | 0.381 ± 0.085 | 0.327 ± 0.018 | 0.226 ± 0.028 | 0.255 ± 0.034 | 0.3131 ± 0.0014 | 0.364 ± 0.021 | 0.158 ± 0.027 |
| CN1CCN(c2c(F)cc3c(=O)c(C(=O)O)cn4c3c2SCC4)CC1 [Rufloxacin] | 0.04323 ± 0.00015 | 0.0429 ± 0.001 | 0.03973 ± 0.00031 | 0.04207 ± 0.00031 | 0.03957 ± 0.00025 | 0.0429 ± 0.0015 | 0.04973 ± 0.00045 | 0.0499 ± 0.0012 | 0.0507 ± 0.00094 | 0.0509 ± 0.0014 | 0.0549 ± 0.00072 | 0.0582 ± 0.0019 | 0.05197 ± 0.00051 |
| CN(C)CCCSC(=N)N [Dimaprit dihydrochloride] | 0.2627 ± 0.0019 | 0.308 ± 0.011 | 0.267 ± 0.0039 | 0.205 ± 0.014 | 0.201 ± 0.015 | 0.131 ± 0.0034 | 0.255 ± 0.035 | 0.409 ± 0.093 | 0.196 ± 0.006 | 0.199 ± 0.016 | 0.617 ± 0.017 | 0.406 ± 0.015 | 0.349 ± 0.019 |
| CN(C)CCc1c[nH]c2ccc(Cn3cncn3)cc12 [Rizatriptan benzoate] | 0.24 ± 0.0036 | 0.2899 ± 0.0026 | 0.258 ± 0.00081 | 0.198 ± 0.0062 | 0.213 ± 0.022 | 0.141 ± 0.006 | 0.337 ± 0.057 | 0.417 ± 0.051 | 0.193 ± 0.0065 | 0.211 ± 0.015 | 0.633 ± 0.061 | 0.408 ± 0.012 | 0.34 ± 0.0085 |
| CCc1c2c(nc3ccc(OC(=O)N4CCC(N5CCCCC5)CC4)cc13)-c1cc3c(c(=O)n1C2)COC(=O)[C@]3(O)CC [Irinotecan hydrochloride trihydrate] | 0.234 ± 0.0062 | 0.32 ± 0.0061 | 0.2556 ± 0.0019 | 0.218 ± 0.015 | 0.18 ± 0.0024 | 0.156 ± 0.0056 | 0.321 ± 0.042 | 0.414 ± 0.026 | 0.227 ± 0.0094 | 0.243 ± 0.0046 | 0.514 ± 0.052 | 0.401 ± 0.0022 | 0.366 ± 0.018 |
| CC(=O)OC(C)C[N+](C)(C)C (stereo unspecified) [Methacholine chloride] | 0.238 ± 0.0071 | 0.282 ± 0.0064 | 0.269 ± 0.0094 | 0.171 ± 0.011 | 0.187 ± 0.0089 | 0.134 ± 0.0072 | 0.361 ± 0.092 | 0.428 ± 0.025 | 0.2263 ± 0.0013 | 0.243 ± 0.023 | 0.466 ± 0.066 | 0.413 ± 0.021 | 0.361 ± 0.015 |
| CC[N+](C)(C)Cc1ccccc1Br [Bretylium tosylate] | 0.253 ± 0.011 | 0.323 ± 0.02 | 0.261 ± 0.0084 | 0.22 ± 0.0026 | 0.1733 ± 0.00021 | 0.1633 ± 0.00072 | 0.484 ± 0.032 | 0.476 ± 0.018 | 0.221 ± 0.025 | 0.241 ± 0.013 | 0.624 ± 0.021 | 0.409 ± 0.015 | 0.324 ± 0.017 |
| CCOC(=O)OC(C)OC1=C(C(=O)Nc2ccccn2)N(C)S(=O)(=O)c2ccccc21 (stereo unspecified) [Ampiroxicam] | 0.228 ± 0.015 | 0.27 ± 0.0052 | 0.255 ± 0.0083 | 0.183 ± 0.018 | 0.165 ± 0.007 | 0.157 ± 0.0076 | 0.237 ± 0.034 | 0.339 ± 0.033 | 0.206 ± 0.024 | 0.266 ± 0.048 | 0.582 ± 0.1 | 0.415 ± 0.01 | 0.293 ± 0.019 |
| CS(=O)(=O)c1ccc([C@@H](O)[C@@H](CO)NC(=O)C(Cl)Cl)cc1 [Thiamphenicol] | 0.0517 ± 0.0013 | 0.0511 ± 0.0029 | 0.0394 ± 0.00036 | 0.0517 ± 0.0013 | 0.0395 ± 0.0001 | 0.055 ± 0.0011 | 0.0715 ± 0.0096 | 0.0618 ± 0.0034 | 0.0792 ± 0.0018 | 0.0622 ± 0.0072 | 0.206 ± 0.015 | 0.301 ± 0.012 | 0.086 ± 0.0081 |
| CNCCC(Oc1ccccc1OC)c1ccccc1 (stereo unspecified) [Nisoxetine hydrochloride] | 0.206 ± 0.015 | 0.258 ± 0.011 | 0.2337 ± 0.0022 | 0.173 ± 0.004 | 0.153 ± 0.0049 | 0.139 ± 0.0023 | 0.247 ± 0.049 | 0.405 ± 0.026 | 0.149 ± 0.031 | 0.2 ± 0.018 | 0.566 ± 0.12 | 0.4 ± 0.011 | 0.346 ± 0.018 |
| CC(=O)O[C@]1(C(C)=O)CC[C@H]2[C@@H]3C=C(Cl)C4=CC(=O)CC[C@]4(C)[C@H]3CC[C@@]21C [Chlormadinone acetate] | 0.15 ± 0.0069 | 0.156 ± 0.0078 | 0.0802 ± 0.014 | 0.148 ± 0.0022 | 0.0653 ± 0.0047 | 0.11 ± 0.0088 | 0.12 ± 0.0098 | 0.0867 ± 0.0071 | 0.0988 ± 0.0082 | 0.109 ± 0.029 | 0.442 ± 0.0057 | 0.3733 ± 0.0037 | 0.203 ± 0.03 |
| CC(C)(O)c1ccccc1CC[C@@H](SCC1(CC(=O)O)CC1)c1cccc(/C=C/c2ccc3ccc(Cl)cc3n2)c1 [Montelukast] | 0.24 ± 0.013 | 0.281 ± 0.0035 | 0.317 ± 0.012 | 0.31 ± 0.019 | 0.206 ± 0.0075 | 0.261 ± 0.012 | 0.219 ± 0.028 | 0.347 ± 0.065 | 0.183 ± 0.025 | 0.253 ± 0.023 | 0.566 ± 0.061 | 0.479 ± 0.027 | 0.376 ± 0.026 |
| CCC1(C)CC(=O)NC1=O (stereo unspecified) [Ethosuximide] | 0.2481 ± 0.002 | 0.287 ± 0.014 | 0.267 ± 0.0062 | 0.219 ± 0.016 | 0.1876 ± 0.0001 | 0.141 ± 0.003 | 0.38 ± 0.03 | 0.417 ± 0.026 | 0.1866 ± 0.0016 | 0.245 ± 0.052 | 0.436 ± 0.043 | 0.4152 ± 0.0041 | 0.368 ± 0.019 |
